# Laboratory results: ChEMBL document CHEMBL3988442, “University of Dundee, Small-Polar-MMV Screening Library” (2021)
# Hit rate of the full screen: of about 48,000 compounds, about 13,000 (27%) showed an effect of 50% or more. The list shows a part of the results.
# System: Wolbachia pipientis
# Test: Anti-Wolbachia Cell-Based Screen
# Assay type: functional
# Design: scale not given: in the data most compounds retested in dose-response had high values
# Conditions: 5 µM
row,SMILES,Percent Effect [%]
1,Cc1cccc(CC(=O)NC2CCN(C(=O)NC(C)(C)C)CC2)c1,5.736
2,CC(C)OCCN1CCC(Nc2ncc(Br)cn2)CC1,82.04
3,CCc1cnc(CNC(=O)NCCCO)s1,97.97
4,O=C(N1CCCO1)[C@]12COC[C@H]1CN(Cc1nccs1)C2.O=C(O)C(F)(F)F,-2.706
5,CN1CCC(N2CCOC[C@H]2c2nc(C(C)(C)C)c[nH]2)CC1,-19.67
6,CN(CCc1ccccc1)c1cnn(CC(=O)N2CCOCC2)c(=O)c1,17.19
7,CCn1cnnc1CN(C)C(=O)C1CCC(=O)N(CC2CCCCC2)C1 (stereo unspecified),6.192
8,O=S(=O)(c1ccccc1)N1C[C@@H]2COC[C@]2(COCC2CC2)C1,4.427
9,CC(C)CN(C)Cc1c[nH]nc1-c1ccc(F)cc1F,-3.52
10,CCN(Cc1nc(COC)no1)Cc1cccnc1NC,-1.287
11,Cc1ccc(CN(CC(=O)N2CCOC(C)C2)C2CC2)cc1 (stereo unspecified),133.3
12,CC(C)C[C@@H]1N[C@H](C(=O)NC2CCOCC2)Cc2c[nH]c3cccc1c23,-3.699
13,O=C(O)c1cncc(Cc2ccc(F)cc2)c1,214.7
14,Cc1cnccc1Cn1ccnc1C1CCOC1 (stereo unspecified),-17.66
15,Cc1cccc(C2CCCN(C(=O)CN3CCOC3=O)C2)c1 (stereo unspecified),-2.013
16,CNCC[C@H]1CC(C)(C)Oc2ccc(OCC3CC3)cc21,114.8
17,COCc1nn(Cc2ccc(Br)s2)c(=O)o1,93.51
18,CC(C)=CCC1(CO)CCCN(Cc2cnc(N3CCOCC3)nc2)C1 (stereo unspecified),-21.22
19,O=C(N1CCCC1)N1C[C@@H]2CN(Cc3ccoc3)CCO[C@@H]2C1,26.69
20,COc1ccc(-c2cccc(-c3ccn(CCN(C)C)n3)c2)nn1,-17.53
21,Cc1ccsc1CN(c1nc(CCN)nc2ccccc12)C1CC1,-10.53
22,OCCCN1CCCC1c1cccc(Br)c1 (stereo unspecified),-6.004
23,COCC1c2c(cnn2C)CCN1C(=O)c1cc(C)on1.O=C(O)C(F)(F)F (stereo unspecified),103.5
24,CCOCC(=O)NCCCn1ccnc1-c1ccccc1,90.19
25,Cc1ccc(N2CCO[C@H]3CN(C(=O)c4cccc(C)n4)C[C@H]32)nn1,104.4
26,COc1ccc(OCC(=O)n2nc(C)c(C)c2C)cc1,7.668

row,SMILES,Percent Effect [%]
1,COc1cccc(S(=O)(=O)CCN2CCCC2c2ccc[nH]2)c1 (stereo unspecified),-2.252
2,COc1c(C(=O)N2CCOC(c3cccs3)C2)c(C)nn1C (stereo unspecified),-3.946
3,Nc1ncc(-c2ccc(NC(=O)[C@@H]3CCCCN3)cc2)cn1,109.3
4,O=C(O)C(F)(F)F.O=C(O)[C@]12CCCN(Cc3ccco3)C[C@H]1CN(c1ncccn1)C2,0.3269
5,CN1C[C@@H](n2cnc(-c3ccccc3)c2-c2ccccn2)C[C@H]1C(=O)O,-24.01
6,Cc1nc(C)c(C(=O)NCCNC(=O)Cc2ccccc2)s1,4.586
7,NC(=O)C1CCCN1Cc1ccccc1NC(=O)CC(F)(F)F (stereo unspecified),-9.794
8,F[C@@H]1CN(CC2CC2)C[C@@H]1OCc1nc2ccccc2[nH]1,-1.846
9,Cc1cc(C)c(C#N)c(N2CCC3(CCCN(CCO)C3=O)C2)n1 (stereo unspecified),111.5
10,CCS(=O)(=O)N1C[C@H]2CN(Cc3cccc(F)c3)C(=O)[C@H]2C1,106.4
11,O=C(c1cscn1)N1CCC2(CC1)CCN(S(=O)(=O)c1ccccc1)C2,-2.013
12,CCN(CC)c1ccc(C(=O)NCc2cccnc2-n2cncn2)cn1,14.25
13,CCCc1n[nH]c(C2CN(Cc3nnc(C4CC4)n3C)CCO2)n1 (stereo unspecified),-1.998
14,CC(C)(C)OC(=O)N1CSC[C@@H]1C(=O)NCc1ccncc1,-9.296
15,Cc1nc(C2CCCN(C(=O)c3cc(Cl)c[nH]3)C2)no1 (stereo unspecified),0.9971
16,CC(C)CN1CCCC12CCN(c1nncs1)C2.O=C(O)C(F)(F)F (stereo unspecified),16.12
17,O=C(N1CCOCC1)[C@@]12CCO[C@@H]1CCN(Cc1ccccc1F)C2.O=C(O)C(F)(F)F,14.16
18,COCC(=O)N1CC[C@H]2C[C@H](c3nnc(C4CC4)o3)O[C@@H]2C1,59.46
19,CCN(CC)CC1CN(Cc2cccc(C#N)c2)Cc2nccn2C1.O=C(O)C(F)(F)F.O=C(O)C(F)(F)F (stereo unspecified),268.5
20,O=C(O)C(F)(F)F.O=C1C[C@@H]2[C@H](CCN2Cc2ccco2)N1c1ccsc1,5.007
21,COCCN1CCCC1(C)c1nc(C)cc(N)n1 (stereo unspecified),125.2
22,CCn1nc(C)c2ncnc(N(C)C)c21,100.5
23,O=C(Nc1cccn(Cc2ccccc2)c1=O)c1ccncc1F,-8.682
24,N#CCCN(Cc1ccco1)C(=O)COC1CCCCC1,5.394
25,O=C(CS(=O)(=O)Cc1ccc(Br)cc1F)Nc1cn[nH]c1,-22.34
26,Cc1cccc(CN2CC[C@@H]3O[C@@H](C(=O)N4CCN(C)CC4)C[C@@H]32)n1,123

row,SMILES,Percent Effect [%]
1,N#Cc1ccc(C(=O)NCCCNc2ccc(C(F)(F)F)cn2)cc1,-7.343
2,O=C(c1cccnc1N1CCOCC1)N1CCCC(n2ccnc2)C1 (stereo unspecified),-11.91
3,CNc1ccc(CC2CCCN(Cc3c[nH]cn3)C2)nn1 (stereo unspecified),113.9
4,Cc1ncsc1C(=O)N(C)Cc1ccncc1,-15.3
5,CC(C)c1cc(NCC(O)c2ccccn2)n2nccc2n1 (stereo unspecified),16.27
6,CCC(C)CN(C)C(=O)NCc1ccccc1-n1cccn1 (stereo unspecified),-6.014
7,Cn1cc(C2(C)CN(C(=O)Nc3ccccc3F)CCO2)cn1 (stereo unspecified),1.448
8,CN1CC(=O)N(c2ccccc2)CC12CCN(Cc1nccn1C)C2.O=C(O)C(F)(F)F.O=C(O)C(F)(F)F (stereo unspecified),-13.15
9,Cc1ccc(-n2nnc(CC(=O)N3CCSCC3)c2C)cc1,7.911
10,Cn1ncc(NC(=O)Cn2ccc(-c3cccc(F)c3)n2)n1,-3.857
11,CCOC(=O)c1sc(NC(=O)CN(C)S(C)(=O)=O)c(C#N)c1C,0.9217
12,CN1CCN(C(=O)C2CCCc3[nH]ncc32)CC1 (stereo unspecified),-8.316
13,Cc1nc(-c2ccccc2)n(CC(=O)NC(C2CC2)C2CC2)n1,-13.82
14,NC(=O)C1(Cc2ccc(-c3ccccc3)cc2)CCNC1 (stereo unspecified),156.4
15,CCN(CC)Cc1ccc(C(=O)N2CCCCC2Cn2cccn2)o1 (stereo unspecified),-4.824
16,Cc1cc(CN2Cc3ccccc3CC2c2nnc(C)o2)on1 (stereo unspecified),1.784
17,Cc1cnn(C2CCCN(C(=O)Cc3ccc(-n4cccn4)cc3)C2)c1 (stereo unspecified),-1.818
18,O=C1NCC[C@]12CN(Cc1ccoc1)C[C@H]2c1ccccc1,-11.19
19,COc1ccc(C(C)NCc2c[nH]nc2C)cc1Br.Cl (stereo unspecified),2.435
20,CC(=O)N1CC[C@H]2OCC[C@@H](C(=O)Nc3cccnc3C)[C@@H]2C1,106.3
21,Cc1nn(C)c(C)c1C1COCCN1C(=O)c1ccc(Cl)o1 (stereo unspecified),70.94
22,Cc1ccc(C(=O)N2CCC(O)(CN3CCc4ccccc4C3)C2)s1 (stereo unspecified),99.66
23,Cn1cnc2c1CCN(Cc1csc(-c3ccsc3)n1)C2,1.661
24,CNC(=O)[C@H]1C[C@@H]2CN(C(=O)c3occc3C)C[C@@H]2N1S(C)(=O)=O,100.3
